Our source for the Potency values is PubChem BioAssay (NCATS).

Structures are written as SMILES. Records with an inconclusive call do not appear. Entries that show only a call come without a potency. Calls of active or inactive are those of the source. The call rests on the fitted dose curve; in most records, active means well fitted cell-killing curve with a large enough effect; inconclusive means small, poorly fitted or top-dose-only effect; inactive means flat fitted curve, though single readings scatter.
Further: nearly all actives have a fitted effect of over 35% in size.
Potency means the concentration at half of the fitted maximal effect.

The first assay is described as follows: Quantitative highthroughput screen to assess conditional lethalithy of P12 Ichikawa cells grown in Human Plasma-Like Medium with dialyzed fetal bovine serum (HPLM+ds) (AID 1963879). The conditions noted are these: ATP luminescence, 48 h; Potency: viability; series mostly up to 45.8 µM. Summed up: (§1)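 Each medium arm—HPLM with 10% dialyzed FBS, or RPMI1640 with 5 mM glucose and 10% untreated or dialyzed FBS—was screened against an 11-point, 3-fold compound titration for 48 h at 37 °C, with CellTiter-Glo luminescence as endpoint.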
As to `CCn1c(-c2nonc2N)nc2cncc(CNC3CCNCC3)c21`, the Potency is 6620 nM (active).

As to `NCCS(=O)(=O)O`, the Potency result is “inactive”.

`C[C@@H](NCCCc1cccc(C(F)(F)F)c1)c1cccc2ccccc12`: the Potency result is “inactive”.

Regarding `COc1ccc2[nH]cc(CCNC(C)=O)c2c1`, the Potency entry was “inactive”.

In the case of `CCCOc1ccc(C(=O)OCCN(CC)CC)cc1N`, the Potency entry was “inactive”.

Turning to `NCCc1cnc[nH]1`, the Potency entry was “inactive”.

Regarding `CC1CCN(c2cc(N3CCN(C)CC3)ccc2NC(=O)c2cc(C#N)c[nH]2)CC1`, the Potency result is “inactive”.

`COc1ccc([C@@H]2CNC(=O)C2)cc1OC1CCCC1`: the Potency entry was “inactive”.

For `CN1CC[C@@H](c2c(O)cc(O)c3c(=O)cc(-c4ccccc4Cl)oc23)[C@@H](O)C1`, the Potency is 743 nM (active).

`Nc1ncnc2c1ncn2[C@@H]1O[C@H](CO)[C@@H](O)[C@@H]1O`: the Potency was 7430 nM (active).

Take `Cc1c(-c2ccnn2C)cc(C(=O)NCc2ccc(S(C)(=O)=O)cn2)c(=O)n1-c1cccc(C(F)(F)F)c1`: the Potency entry was “inactive”.

Take `COC(=O)Nc1cc(Nc2cc(NC3CC3)c3ncc(C#N)n3n2)c(Cl)c(N2CCN(C)CC2)c1`: the Potency was 20900 nM (active).

For `Cc1cc(Nc2ncnc3ccc(-c4ccc(CNCCS(C)(=O)=O)o4)cc23)ccc1Oc1ccn2ncnc2c1`, the Potency was 209 nM (active).

In the case of `O[C@@H](COc1cccc2ncccc12)CN1CCN(C2c3ccccc3[C@@H]3[C@H](c4ccccc42)C3(F)F)CC1` (stereo partly specified), the Potency entry is “inactive”.

In the case of `CC1=CC(=O)c2ccccc2C1=O`, the Potency entry was “inactive”.

As to `CN(C)c1nc(N(C)C)nc(N(C)C)n1`, the Potency entry is “inactive”.

Turning to `CNCc1ccc(-c2[nH]c3cc(F)cc4c3c2CCNC4=O)cc1`, the Potency entry is “inactive”.

Turning to `CC(NCCc1ccc(O)cc1)C(O)c1ccc(O)cc1` (stereo unspecified), the Potency entry is “inactive”.

As for `CN1CCN(Cc2ccc(NC(=O)Nc3ccc(Oc4cc(NC(=O)C5CC5)ncn4)cc3)cc2C(F)(F)F)CC1`, the Potency is 526 nM (active).

Take `CC(C)C[C@H](NC(=O)[C@@H](NC(=O)c1cccc(-c2ccccc2)n1)[C@@H](C)O)B(O)O`: the Potency is 52.6 nM (active).

As to `Cc1nc(N)ncc1-c1nc(N2CCOCC2)c2sc(C(C)(C)O)cc2n1`, the Potency is 83.3 nM (active).

For `Cn1cnc2c(F)c(Nc3ccc(Br)cc3Cl)c(C(=O)NOCCO)cc21`, the Potency is 662 nM (active).

Regarding `COC(=O)N1CC2(CC2)C[C@H](C(=O)NO)[C@H]1C(=O)N1CCN(c2ccccc2)CC1`, the Potency was 331 nM (active).

As for `CN1CCC(COc2cnc(-c3cccc(Cn4nc(-c5cccc(C#N)c5)ccc4=O)c3)nc2)CC1`, the Potency result is “inactive”.

Consider `Oc1ccc(-c2nc(-c3ccc(F)cc3)c(-c3ccncc3)[nH]2)cc1`, for which the Potency is 5260 nM (active).

Take `CCN(CC)CCNC(=O)c1ccc2nc(-c3ccccc3)c(-c3ccc(CN4CCC(n5c(=O)[nH]c6ccccc65)CC4)cc3)nc2c1`: the Potency is 2350 nM (active).

The next assay can be described thus: Quantitative highthroughput screen to assess conditional lethalithy of P12 Ichikawa cells grown in RPMI1640 with dialyzed fetal bovine serum (RPMI+ds) (AID 1963880). The conditions noted are these: ATP luminescence, 48 h; Potency: P12-Ichikawa viability; series mostly up to 45.8 µM. Summed up: as §1
For the molecule `CC(=O)OCC(CCn1cnc2cnc(N)nc21)COC(C)=O`, the Potency entry is “inactive”.

Regarding `CNC(=O)c1ccc2cc(C3(O)CCn4cncc43)ccc2c1` (stereo unspecified), the Potency entry is “inactive”.

In the case of `COc1ncc(-c2ccc3c(Nc4cc(Oc5cc(F)cc(F)c5)cc(C(=O)O)c4)c(S(=O)(=O)NC4CC4)cnc3c2)c(OC)n1`, the Potency entry is “inactive”.

For `Cc1cc(C(C)Nc2ccccc2)c2nc(N3CCOCC3)cc(=O)n2c1` (stereo unspecified), the Potency result is “inactive”.

As for `O=C1CCC[C@@H]2[C@H]3CCC[N+]4([O-])CCC[C@@H](CN12)[C@@H]34` (stereo partly specified), the Potency entry was “inactive”.

In the case of `CN(CCOc1ccc(NS(C)(=O)=O)cc1)CCc1ccc(NS(C)(=O)=O)cc1`, the Potency result was “inactive”.

For the molecule `CC[C@@H]([C@H](C)O)n1ncn(-c2ccc(N3CCN(c4ccc(OCC5CO[C@@](Cn6cncn6)(c6ccc(F)cc6F)C5)cc4)CC3)cc2)c1=O` (stereo partly specified), the Potency entry is “inactive”.

With `O=C(c1ccc(F)cc1)C1CCN(CCn2c(=O)[nH]c3ccccc3c2=O)CC1`, the Potency entry was “inactive”.

With `CC(O)C1C(=O)N2C(C(=O)O)=C(SC3CNC(C(=O)N(C)C)C3)C(C)C12` (stereo unspecified), the Potency result was “inactive”.

On to `COc1ccc(F)c(F)c1C(=O)c1cnc(NC2CCN(S(C)(=O)=O)CC2)nc1N`, for which the Potency is 11800 nM (active).

Regarding `COc1ccc2c(Oc3ccc(NC(=O)c4c(C)n(CC(C)(C)O)n(-c5ccccc5)c4=O)cc3F)ccnc2c1`, the Potency result is “inactive”.

For `CC1CNc2c(cccc2S(=O)(=O)N[C@@H](CCCN=C(N)N)C(=O)N2CC[C@@H](C)C[C@@H]2C(=O)O)C1` (stereo partly specified), the Potency result is “inactive”.

For `Cc1cnc(Nc2ccc(OCCN3CCCC3)cc2)nc1Nc1cccc(S(=O)(=O)NC(C)(C)C)c1`, the Potency result was “inactive”.

On to `CCCCN(CCCC)CCC(O)c1cc2c(Cl)cc(Cl)cc2c2cc(C(F)(F)F)ccc12` (stereo unspecified), for which the Potency entry was “inactive”.

On to `CCn1c(-c2nonc2N)nc2cncc(CNC3CCNCC3)c21`, for which the Potency was 18700 nM (active).

`NCCS(=O)(=O)O`: the Potency entry is “inactive”.

On to `C[C@@H](NCCCc1cccc(C(F)(F)F)c1)c1cccc2ccccc12`, for which the Potency result is “inactive”.

For the molecule `COc1ccc2[nH]cc(CCNC(C)=O)c2c1`, the Potency entry was “inactive”.

For `CCCOc1ccc(C(=O)OCCN(CC)CC)cc1N`, the Potency entry is “inactive”.

For the molecule `NCCc1cnc[nH]1`, the Potency result was “inactive”.

For the molecule `CC1CCN(c2cc(N3CCN(C)CC3)ccc2NC(=O)c2cc(C#N)c[nH]2)CC1`, the Potency entry is “inactive”.

As for `COc1ccc([C@@H]2CNC(=O)C2)cc1OC1CCCC1`, the Potency result was “inactive”.

Regarding `CN1CC[C@@H](c2c(O)cc(O)c3c(=O)cc(-c4ccccc4Cl)oc23)[C@@H](O)C1`, the Potency is 590 nM (active).

Consider `Nc1ncnc2c1ncn2[C@@H]1O[C@H](CO)[C@@H](O)[C@@H]1O`, for which the Potency was 14800 nM (active).

For the molecule `Cc1c(-c2ccnn2C)cc(C(=O)NCc2ccc(S(C)(=O)=O)cn2)c(=O)n1-c1cccc(C(F)(F)F)c1`, the Potency result was “inactive”.

For `COC(=O)Nc1cc(Nc2cc(NC3CC3)c3ncc(C#N)n3n2)c(Cl)c(N2CCN(C)CC2)c1`, the Potency is 11700 nM (active).

For the molecule `Cc1cc(Nc2ncnc3ccc(-c4ccc(CNCCS(C)(=O)=O)o4)cc23)ccc1Oc1ccn2ncnc2c1`, the Potency is 743 nM (active).

Take `O[C@@H](COc1cccc2ncccc12)CN1CCN(C2c3ccccc3[C@@H]3[C@H](c4ccccc42)C3(F)F)CC1` (stereo partly specified): the Potency entry is “inactive”.

As for `CC1=CC(=O)c2ccccc2C1=O`, the Potency result was “inactive”.

Take `CN(C)c1nc(N(C)C)nc(N(C)C)n1`: the Potency entry was “inactive”.

For the molecule `CNCc1ccc(-c2[nH]c3cc(F)cc4c3c2CCNC4=O)cc1`, the Potency entry was “inactive”.

As for `CC(NCCc1ccc(O)cc1)C(O)c1ccc(O)cc1` (stereo unspecified), the Potency result is “inactive”.

Take `CN1CCN(Cc2ccc(NC(=O)Nc3ccc(Oc4cc(NC(=O)C5CC5)ncn4)cc3)cc2C(F)(F)F)CC1`: the Potency was 418 nM (active).

In the case of `CC(C)C[C@H](NC(=O)[C@@H](NC(=O)c1cccc(-c2ccccc2)n1)[C@@H](C)O)B(O)O`, the Potency is 59 nM (active).

`Cc1nc(N)ncc1-c1nc(N2CCOCC2)c2sc(C(C)(C)O)cc2n1`: the Potency is 372 nM (active).

Regarding `Cn1cnc2c(F)c(Nc3ccc(Br)cc3Cl)c(C(=O)NOCCO)cc21`, the Potency is 743 nM (active).

`COC(=O)N1CC2(CC2)C[C@H](C(=O)NO)[C@H]1C(=O)N1CCN(c2ccccc2)CC1`: the Potency was 1050 nM (active).

As to `CN1CCC(COc2cnc(-c3cccc(Cn4nc(-c5cccc(C#N)c5)ccc4=O)c3)nc2)CC1`, the Potency entry is “inactive”.

On to `Oc1ccc(-c2nc(-c3ccc(F)cc3)c(-c3ccncc3)[nH]2)cc1`, for which the Potency was 13200 nM (active).

As for `CCN(CC)CCNC(=O)c1ccc2nc(-c3ccccc3)c(-c3ccc(CN4CCC(n5c(=O)[nH]c6ccccc65)CC4)cc3)nc2c1`, the Potency was 2640 nM (active).
